# Source: PubChem (Sanford-Burnham Center for Chemical Genomics)
# Compounds with a hit are over-represented: about 4.1% of the library has one in this group of screens.
# FAS TE block – FAS thioesterase (human) inhibition | P49327 | hit rate 0.67% among 360,000 | AID 602261 | inhibition, % at 15 µM | recombinant FAS-TE, OMFH fluorogenic substrate, fluorescence endpoint;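 active means compounds whose normalised, plate-corrected inhibition of enzyme fluorescence in the single-dose primary screen is 50% or more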;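 further: 0% = DMSO with enzyme and 100% = substrate without enzyme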
# MPTP inh – blocks calcium-induced mitochondrial swelling | isolated mouse mitochondria, Ca2+ swelling absorbance, 30 min | hit rate 1.4% among 360,000 | inhibition, % at 10 µM;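 active means inhibition of 50% or more, scaled per plate between neutral and stimulator controls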;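 further: 0% = DMSO wells given calcium and 100% = 1 mM EGTA wells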
# MIN6 prolif-1 – inducers of beta-cell replication in MIN6 cells; MIN6 cells proliferation, ATPlite luminescence, 48 h; cells starved in 0.2% serum; 100% = growth in 10% serum; proliferation, % at 10 µM; hit rate 0.29% among 330,000; AID 2380;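 active means compounds whose signal lies at least 3.5 SD above the mean of all wells on their plate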;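 further: 0% = DMSO-treated cells in low-serum medium and 100% = 10% serum control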
# pCIP destab – lowers stability of the mouse p/CIP coactivator protein | Q05BA5 | F442A p/CIP-EGFP cells, EGFP fluorescence, 16 h | decrease of EGFP signal, % at 10 µM | hit rate 0.01% among 290,000 | AID 1984;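 active means EGFP signal decrease of at least 30% at 10 µM or well 3 SD below plate mean, unless failing retest; inactive means the rest, including hits failing retest or dose response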
# NR3A LBD binder – modulators (binders) of human NR3A ligand-binding domain. AID 1259313. NR3A LBD differential scanning fluorimetry, Tm shift; 0% = protein alone, 100% = glycine-bound protein. hit rate 2.5% among 340,000. Tm shift relative to glycine control, % at 25 µM;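 active means melting temperature shift of at least 10% of the positive control shift, at one fixed dose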
# MIN6 prolif-2 – confirmation of inducers of beta-cell replication in MIN6 cells | shares compounds with MIN6 prolif-1 | MIN6 beta-cell proliferation, ATPlite luminescence, 48 h; cells kept in 0.2% serum; scaled between 0.2% and 10% serum | proliferation increase, % at 50 µM | 920 tested, under 10 active | AID 463095;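 active means proliferation increase above 40% at any of the four tested concentrations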
# An asterisk follows results filed as active; nt = not tested or not shown.
SMILES,FAS TE block,MPTP inh,MIN6 prolif-1,pCIP destab,NR3A LBD binder,MIN6 prolif-2
Cc1ccnc(NC(=O)c2ccc(S(=O)(=O)NCc3ccco3)cc2)c1,-4,-1,-2,nt,-6,nt
CC(C)(C)c1cc(C(=O)C[n+]2ccc(C(=O)NCCCO)cc2)cc(C(C)(C)C)c1O,-5,1,-1,-2,0,nt
COc1ccc(-n2c(C)c(C(C)=O)c3cc(OC(C)=O)ccc32)cc1,19,0,5.3*,-11,-1,-5
O=C(COc1ccc(Cl)cc1)NCc1nnc(SCC(=O)Nc2ccc(F)cc2F)o1,-2,2,0,6,-6,nt
COc1ccc(CNC/C=C/c2ccccc2)cc1,-3,1,7.6*,-4,1,-6
O=C(CSc1n[nH]c(=O)n1-c1ccc2c(c1)OCCO2)Nc1ccccc1,-4,0,4.9*,-11,0,0
CN(C)CCCN(C(=O)c1ccc2ccccc2c1)c1nc2cc3c(cc2s1)OCO3,4,0,-6,-9,-2,nt
CNC(=O)c1ccccc1NC(=O)c1cccc(S(=O)(=O)N2CCCCC2)c1,-4,1,7.6*,-8,-2,-4
CN1CCN(P(=O)(c2ccccc2)c2nc3ccccc3s2)CC1 (stereo not given),-7,0,5.9*,-17,2,0
CCOC(=O)CN1C(=O)S/C(=C/c2ccc(OC)c([N+](=O)[O-])c2)C1=O,30,4,-2,0,1,nt
CCOC(=O)[C@@H]1[C@H]2COc3ccc(Br)cc3[C@H]2N2C(=O)N(c3ccc(C(F)(F)F)cc3)C(=O)[C@]12C,42,1,-2,nt,-6,nt
COCCOC(=O)c1c(C)oc2ccc(NS(=O)(=O)c3ccccc3)cc12,12,3,5.0*,-7,-1,-6
COc1ccccc1N(C(=O)c1snc(C(N)=O)c1N)C(C(=O)NC1CCCCC1)c1cccc(OC)c1OC (stereo not given),11,0,25*,-4,-4,-6
COc1cc(C=Nc2cccc([N+](=O)[O-])c2C)ccc1OC(C)=O,-9,-2,6.4*,6,0,0
O=C(c1ccc(-n2ccnc2)cc1)N1CCCC(CO)(Cc2cccc(Cl)c2)C1 (stereo not given),-1,0,16*,8,-1,-1
CCNc1ccc(S(=O)(=O)NCCN(C)C)cc1[N+](=O)[O-],-5,2,0,-1,0,nt
Cc1ccc(-n2nnnc2CNC(=O)C2CC(=O)N(c3ccc(F)cc3)C2)cc1C (stereo not given),-6,-1,12*,nt,4,1
COC(=O)C[C@H]1C=C[C@@H](NS(=O)(=O)c2ccccc2)[C@@H](CO)O1,nt,-2,nt,nt,nt,nt
CN(c1ccc(C(=O)Nc2cccnc2)cc1)S(=O)(=O)c1ccccc1,-1,0,0.0*,2,3,2
O=C(CCNC(=O)N1CC(=O)Nc2ccccc21)Nc1ccc(F)c(Cl)c1,9,-2,4.9*,-7,5,-2
CN(C)CCN(CC1CCCN(Cc2ccccc2F)C1)C(=O)c1ccc(F)cc1 (stereo not given),-4,2,-1,18,-3,nt
COc1ccccc1C=C1SC(=S)NC1=O,-4,19,nt,nt,-10,nt
Cc1cc(/C=C2/C(=N)N3C(=NC2=O)SN=C3S(C)(=O)=O)c(C)n1-c1ccccc1F,9,33,-5,14,-24,nt
O=S(=O)(Nc1cccc2ccccc12)c1cccs1,0,-1,2,6,1,nt
O=C(NC1CCCC1)C1CCCN(S(=O)(=O)c2cccc3cccnc23)C1 (stereo not given),-5,-1,9.5*,5,2,1
SMILES,FAS TE block,MPTP inh,MIN6 prolif-1,pCIP destab,NR3A LBD binder,MIN6 prolif-2
CCOc1ccccc1CNC(=O)CNC(=O)c1cccs1,-3,2,17*,3,-1,1
CCc1ccc(-c2cc(N)n(-c3ccccc3)n2)cc1,0,-4,nt,2,3,nt
COCCNC(=O)C1CCCN(C(=O)c2ccnc(Cl)c2)CC1 (stereo not given),-4,0,nt,nt,nt,nt
COc1ccc2[nH]c(=O)c(CN(C(=O)c3ccncc3)C(C)(C)C)cc2c1,-6,0,13*,4,0,1
Cc1cc(N/N=C/c2ccccc2O)nc(N2CCOCC2)n1,12,2,0,-33,-8,nt
CCOc1ncccc1C(=O)Nc1cccc(S(=O)(=O)NC2=NCCC2)c1,-8,-1,12*,nt,0,0
CN1C(=O)c2cccc(NCCCN3C(=O)c4ccccc4C3=O)c2C1=O,-6,-2,0,-14,-2,nt
CS(=O)(=O)N1CCC(C(=O)Nc2ccc(F)cc2F)CC1,-9,-2,5.7*,10,2,1
COc1ccccc1Nc1ccncc1[N+](=O)[O-],-12,-1,8.1*,-2,-1,6
COc1cc(/C=N/NC(=O)CN(Cc2ccco2)S(=O)(=O)c2ccccc2)ccc1O,-6,1,-1,1,-7,nt
CN1CCN(CC(O)COC(c2ccccc2)c2ccccc2)CC1 (stereo not given),-6,-2,8.2*,3,-1,-2
COc1ccc(C(=O)Oc2coc(CSc3nnc(NC(=O)c4cccs4)s3)cc2=O)cc1,-4,-1,-2,-10,-2,nt
Cc1ccc(C(=O)N2CCC3(CC2)Oc2ccc(Cl)cc2C(=O)C32CC(c3ccccc3)=NO2)s1 (stereo not given),27,0,-3,1,-5,nt
CC(C)c1nc(CN2CCCCC2)cc(=O)[nH]1,-4,-1,8.9*,3,-2,0
CCc1cccc(NC(=O)CCS(=O)(=O)c2cc3c(cc2C)NC(=O)CO3)c1,-4,0,-2,8,-1,nt
Cc1ccc(SCCC(=O)Nc2ccccc2Br)cc1,19,0,-1,-10,1,nt
COc1cc(/C=N/NS(=O)(=O)c2ccc3ccccc3c2)ccc1OCCN1CCOCC1,-7,-1,0.0*,-6,15*,-5
COc1cc2c(cc1OC)C(Nn1cnnc1)=NC1(CCCC1)C2,-1,0,5.2*,-8,0,1
Cc1ccc(CNC(=O)C2CCCN(C(=O)Nc3ccc(F)cc3)C2)cc1 (stereo not given),-4,2,10*,-5,-1,0
CCC(=O)Nc1ccc(S(=O)(=O)NC[C@H]2O[C@@H](n3cnc4c(=O)[nH]c(N)nc43)[C@H](O)[C@@H]2O)cc1,-6,-1,nt,nt,nt,nt
O=C(NC1CCCCC1)C1CCC(=O)N(C2CC2)C1 (stereo not given),-5,-1,11*,1,2,-1
O=C(NC1CCCCC1)C1c2ccccc2OCC(=O)N1CC(F)(F)F (stereo not given),-6,1,nt,nt,nt,nt
COc1ccc(C2=Nn3c(nnc3-c3ccncc3)SC2)cc1OC,-8,-1,8.6*,-22,-1,6
